# High-throughput results deposited in PubChem by National Center for Advancing Translational Sciences (NCATS).
# In the library only some 7.8% were active in any assay of this set; here they are far more common.
# TSHR ag – qHTS Assay for Agonists of the Thyroid Stimulating Hormone Receptor; HEK293-CNG-TSHR cells (CNG channel as cAMP sensor), membrane potential dye, cAMP; Potency, µM (doses to about 57.1 µM), for inactives: at the highest dose activation, hits mostly activators; 0.48% of 73,000 active; AID 926, 2007; active = well fitted activation curve with a large enough effect in the main read-out, with a control signal flat, not every such curve was filed as active; inconclusive = small, poorly fitted or top-dose-only effect, or a change in a side signal; inactive = no such curve, though single readings can be large or run the other way; % of control where 0% means no effect;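 note: the control signal comes from parental cells without the receptor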
#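 HEK 293 cells stably expressing TSHR and a modified CNG channel, with CNG-only parental cells as counterscreen, were preloaded 60 min at room temperature with membrane potential dye containing 100 uM RO 20-1724. Compound exposure was 30 min, and depolarization was read as fluorescence at 590 nm.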
# HEK293 cAMP cs – qHTS Assay for Agonists of the Thyroid Stimulating Hormone Receptor: Activators of Intracellular cAMP Concentrations in Parental HEK 293; parental HEK293 CNG cAMP sensor, membrane potential fluorescence; Potency, µM (highest dose often 57.1 µM), inactives show top-dose activation, actives largely listed as activators; 2.5% of 73,000 active; AID 938, 2007; note: % of control where 0% means no effect; nearly all actives have a fitted effect of over 55% in size
#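 Parental HEK 293 cells stably expressing a cAMP-gated CNG channel were loaded with membrane potential dye containing 100 uM RO 20-1724 for 60 min. Compound added for 30 min; depolarization read as fluorescence intensity at 590 nm.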
# Tau fil binding – qHTS Assay for Tau Filament Binding | Microtubule-associated protein tau (Homo sapiens), P10636 | recombinant tau filaments, thioflavin S fluorescence, 15 h; filaments grown with octadecylsulfate alongside compound | Potency, µM (doses to about 57.1 µM), inactives show at the top dose activity change, negative = inhibition | 2% of 71,000 active | AID 596, 2007;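 note: % is set by controls: 0 for no effect and ±100 for the full control effect; actives lower thioflavin S fluorescence by blocking filaments or displacing dye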
#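 Assay mix: 1 uM His-tagged tau, 30 uM sodium octadecylsulfate, thioflavine S dye in HEPES/NaCl/DTT buffer. Compound is added prior to the inducer. Fluorescence after 15 h at 37 C.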
# ALOX15 inhib – qHTS Assay for Inhibitors of 15-hLO (15-human lipoxygenase); Polyunsaturated fatty acid lipoxygenase ALOX15 (Homo sapiens), P16050; purified 15hLO-1, xylenol orange hydroperoxide absorbance; Potency, µM (titrated, usually from 57.1 µM), for the others: top-dose activity change, negative = inhibition, most hits filed as inhibitors; 1.4% of 74,000 active; note: % is set by controls: 0 for no effect and ±100 for the full control effect; nearly all actives have a fitted effect of over 55% in size
#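 Hydroperoxide formed from arachidonic acid (50 uM) by purified human 15hLO-1 (40 nM) oxidizes ferrous iron, and the ferric-xylenol orange complex is read at 573 versus 405 nm. Compounds were preincubated 15 min; reaction ran 6 min at room temperature.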
# Luciferase inh – qHTS Assay for Inhibitors of Firefly Luciferase; Potency, µM (highest dose often 57.1 µM), for inactives: at the highest dose activity change, negative = inhibition, usual class: inhibitors; Luciferin 4-monooxygenase (Photinus pyralis), P08659; 2.2% of 72,000 active; purified firefly luciferase, luminescence, 8 min; note: % is set by controls: 0 for no effect and ±100 for the full control effect; nearly all actives have a fitted effect of over 40% in size
#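 qHTS concentration-response profiling: light output of P. pyralis luciferase with luciferin and 10 uM ATP, imidazole buffer pH 7.2. Read by luminescence after 8-min room-temperature incubation.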
# Bst PK mod – Pyruvate Kinase | purified pyruvate kinase, luminescence ATP production; ribose 5-phosphate activator present at AC10 | 1.2% of 51,000 active | Potency, µM | AID 361, 2006; in the data active = potency below about 11 µM; inconclusive = mostly about 12 µM to 25 µM;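 the screen sought inhibitors and activators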;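 note: scaled between full activation by ribose 5 phosphate and full inhibition by luteolin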
# Active calls of the source: *; i = inactive; ? = inconclusive; . = not tested or not shown; [ ] = dose if it differs, or a comment. Unless noted, calls come from the whole dose curve; as a rule, active = well fitted curve in the direction sought with a large enough effect; inconclusive = small, poorly fitted or top-dose-only effect, or another doubt; inactive = no such curve, though single readings can be large; an effect the other way counts as inactive or inconclusive. Potency is the fitted concentration of half-maximal effect.
SMILES,TSHR ag,HEK293 cAMP cs,Tau fil binding,ALOX15 inhib,Luciferase inh,Bst PK mod
COc1cc(OC)cc(C(=O)N2CCN(C(=O)COc3ccc4ccccc4c3)CC2)c1,11%,17%,16%,7%,10µM*,?
CC(=O)c1cc2c(cc1O)OC(C)(C)C=C2,.,.,.,-3%,.,.
COc1cccc2c(=O)n(CC(=O)NC3CCCC3)ccc12,1.3µM*,1%,-5%,3%,6%,.
Clc1ccc(-c2nnc3sc(-c4ccc(Br)o4)nn23)cc1,.,4%,-14%,-5%,3%,i
C1CCC(N=C(NC23CC4CC(CC(C4)C2)C3)N2CCOCC2)CC1,?,25µM*,-10%,-22%,2%,.
Cc1cc(C)cc(C(=N)c2ccccc2Cc2cccc3ccccc23)c1,4%[11.4 µM],2%[11.4 µM],8%[11.4 µM],1%[11.4 µM],4%[11.4 µM],.
O=C1C2C3CCCC3=C3CCCC3C2C(=O)N1c1ccccc1 (stereo not drawn),.,13%,1%,20µM*,2%,.
Cc1ccc(N2CCN(C(=S)c3ccc(N(C)C)cc3)CC2)cc1,-11%,-5%,13µM*,?,-6%,>57
O=C(Nc1ccccc1C(F)(F)F)N1CCCCCC1,20%,8%,-4%,-5%,0%,>57
COc1ccc2cc1Oc1ccc(cc1)C[C@@H]1c3c(cc(OC)c4c3Oc3cc5c(cc3O4)CCN[C@H]5C2)CCN1C,-29%[11.4 µM],-29%[11.4 µM],40%[11.4 µM],3%[11.4 µM],4%[11.4 µM],.
CO[C@]12C(COC(N)=O)C3=C(C(=O)C(C)=C(N)C3=O)N1CC1NC12 (stereo partly drawn),.,.,.,3%,.,.
O=c1cc(-c2ccc(O)cc2)oc2cccc(O)c12,.,.,.,-11%[25.6 µM],.,.
O=C(NC1c2ccccc2-c2ccccc21)N1CCCCC1,?,3.2µM*,12%[11.4 µM],-2%[11.4 µM],0%,.
COc1cccc(-n2nnnc2SCC(=O)Nc2cccc(C)n2)c1,?,25µM*,1%,-14%,2%,.
O=C(Cc1ccccc1)Nc1cccc(N2CCCC2)c1,-16%,5%,25µM*,-5%,-6%,>57
CC(C)=CCc1c2c(c3occ(-c4ccc(O)c(O)c4)c(=O)c3c1O)C=CC(C)(C)O2,1%[11.4 µM],8%[11.4 µM],3.2µM*,4µM*,2%[11.4 µM],.
N#CC(C(=O)NCc1ccccc1)c1nc2ccccc2nc1N1CCCC1 (stereo not drawn),?,?,61%,-1%,2%,>57
COC(=O)c1ccccc1NC(=O)c1ccccc1OC,?,16µM*,6%,-22%,1%,>57
Fc1ccc(-c2nnc(-c3ccc(Cl)cc3)o2)cc1,?,?,73%,-1%,-2%,.
Cc1ccc(OCC(=O)Nc2cccc(C)n2)c(C)c1,0%,17%,6%,0%,16µM*,.
O=C(CN1CCCC1)N1c2ccccc2Sc2ccccc21,-2%,8%,20µM*,?,0%,>57
COc1ccccc1-c1cc(C(=O)Nc2cccnc2)no1,1%[11.4 µM],18%,-6%,-2%,13µM*,i
CC(=O)/C=C(\C)Nc1ccc(-c2cnc(-c3ccccc3)o2)cc1,-18%[11.4 µM],-8%[11.4 µM],152%[11.4 µM],-8%[11.4 µM],10µM*,.
C[C@H]1[C@H](C)CC[C@@]2(C(=O)O)CC[C@]3(C)C(=CC[C@H]4[C@@]5(C)C[C@@H](O)[C@H](O)[C@@](C)(CO)[C@@H]5CC[C@@]43C)[C@@H]12,?,?,29%,.,-4%[11.4 µM],.
Cc1ccc(-c2cc(C(F)F)n3ncc(C(=O)N4CCN5CCCC5C4)c3n2)cc1 (stereo not drawn),?,20µM*,25µM*,-6%,0%,>57
CCN1C(=O)[C@H]2[C@H]3[C@H](O)[C@H](O)C/C(=N/O[C@@H](C)c4cn([C@H](CO)Cc5ccccc5)nn4)[C@@H]3CC[C@@H]2C1=O,4%[11.4 µM],-6%[11.4 µM],.,0%[11.4 µM],1%[11.4 µM],.
CC(C)=CC(=O)Nc1ccc(Br)cc1,?,?,-4%,-4%,20µM*,.
Cc1cc(C)c(NC(=O)NC(=O)c2cccc(F)c2)c(C)n1,2%[11.4 µM],7%,-4%,1%,-1%,>57
